Jurkat NFkB inh – lowers PMA/ionomycin-induced NF-kB signal in Jurkat cells. PMA/ionomycin-induced NF-kB luciferase reporter, luminescence. inhibition, % at 4 µM. actives 0.53% (n = 330,000); in the data active = inhibition above about 50%
697 NFkB inh – inhibitors of the PMA/ionomycin-induced NF-kB reporter in 697 B cells. inhibition, % at 4 µM. 697 B-cell NF-kB luciferase reporter, 16 h. actives 0.33% (n = 330,000); in the data active = inhibition above about 35%
Bfl-1 A1 inh – inhibitors of the anti-apoptotic protein A1, read as caspase activation | MEF A1-2A-BIM cells, Caspase-Glo 3/7 luminescence, 3 h; percent of clofoctol response, vehicle zero | caspase activation, % (concentration not given with the values) | actives 0.066% (n = 330,000);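 active = over half of replicate activation scores above 10%, or exactly half above 10 with the replicate mean above 10; inconclusive = replicate mean below 10 yet half the replicates above 10; inactive = over half of replicates below 10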
Mdm2-MdmX inh – disrupts the human Mdm2-MdmX interaction | O15151+Q00987 | AID 485346 | SaOS-2 split-luciferase Mdm2/MdmX complementation, luminescence | actives 3% (n = 330,000) | inhibition, % at 8 µM;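 active = inhibition of at least 50% at 8 µM in the primary screen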
Beta apoptosis – blocks beta cell apoptosis | INS-1E cytokine-induced death, ATP luminescence, 48 h; percent of positive-control rescue, neutral wells zero | AID 435005 | actives 0.8% (n = 300,000) | protection from apoptosis, % (test concentration not listed);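 active = Every replicate reaches about 75%, or at least half do and their mean reaches it too, limit read from the data; inconclusive = At least half of replicates reach the limit but their mean does not; inactive = Under half of replicates reach the limit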;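 also: higher means more ATP so stronger rescue from cytokine killing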
NTR1 ag – NTR1 (human) agonism; P30989; NTR1-U2OS beta-arrestin-GFP spot imaging, agonist mode; activation, % at 20 µM; actives 0.17% (n = 330,000); AID 493036;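 active = activation at or above 40% of the spot to cytoplasm intensity ratio, with at least 20 cells analyzed; inconclusive = wells under 20 cells, flagged as cytotoxic or low count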
Target sequence (P30989 whole entry, looked up): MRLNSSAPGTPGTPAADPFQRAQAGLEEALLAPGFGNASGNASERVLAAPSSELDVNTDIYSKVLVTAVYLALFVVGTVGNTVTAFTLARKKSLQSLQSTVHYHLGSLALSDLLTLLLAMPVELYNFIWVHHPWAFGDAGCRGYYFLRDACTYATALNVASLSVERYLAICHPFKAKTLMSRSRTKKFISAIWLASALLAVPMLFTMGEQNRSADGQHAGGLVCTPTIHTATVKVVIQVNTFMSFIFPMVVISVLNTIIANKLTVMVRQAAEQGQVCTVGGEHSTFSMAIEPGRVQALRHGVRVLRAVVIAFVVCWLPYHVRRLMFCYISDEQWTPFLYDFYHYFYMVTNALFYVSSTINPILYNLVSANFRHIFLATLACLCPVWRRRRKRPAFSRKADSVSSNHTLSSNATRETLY
Numbers stand for hits. Most compounds without a hit are left out; they make up all but 3.8% or so of the library.

For CC1Sc2ccc(S(=O)(=O)N3CCC(C(=O)NCC(C)c4ccccc4)CC3)cc2NC1=O (stereo not given) the results were Jurkat NFkB inh inactive, 697 NFkB inh inactive, Bfl-1 A1 inh inactive, Mdm2-MdmX inh inactive, Beta apoptosis inactive and NTR1 ag inactive.
`CCCOc1cc(NCc2ccccc2)c2ncn(C(C)C)c2c1` gave Jurkat NFkB inh inactive, 697 NFkB inh inactive, Bfl-1 A1 inh inactive, Mdm2-MdmX inh inactive, Beta apoptosis 124 and NTR1 ag inactive.
`O=C(O)c1cccc(NC(=S)NC(NC(=O)c2cccc([N+](=O)[O-])c2)C(Cl)(Cl)Cl)c1` (stereo not given) gave Jurkat NFkB inh inactive, 697 NFkB inh inactive, Bfl-1 A1 inh inactive, Mdm2-MdmX inh inactive, Beta apoptosis inactive and NTR1 ag inactive.
For COC(=O)[C@H](CC(C)C)N(Cc1ccccc1)S(=O)(=O)N(Cc1ccccc1)[C@@H](CC(C)C)C(=O)OC the results were Jurkat NFkB inh inactive, 697 NFkB inh inactive, Bfl-1 A1 inh inactive, Mdm2-MdmX inh inactive, Beta apoptosis 121 and NTR1 ag inactive.
O=C(NCc1ccccc1Br)c1cccc2c1C(=O)c1ccc(N3CCOCC3)cc1S2(=O)=O was read as Jurkat NFkB inh inactive, 697 NFkB inh inactive, Bfl-1 A1 inh inactive, Mdm2-MdmX inh inactive, Beta apoptosis 87 and NTR1 ag inactive.
O=C(CN1C(=O)NC2(CCCC2)C1=O)OCCOc1ccc(Br)cc1 was read as Jurkat NFkB inh inactive, 697 NFkB inh inactive, Bfl-1 A1 inh inactive, Mdm2-MdmX inh inactive, Beta apoptosis inactive and NTR1 ag inactive.
For COCCn1c(SCC(=O)Nc2ccccc2F)nc2c([nH]c3ccccc32)c1=O the results were Jurkat NFkB inh inactive, 697 NFkB inh inactive, Bfl-1 A1 inh inactive, Mdm2-MdmX inh inactive, Beta apoptosis inactive and NTR1 ag inactive.
Screening O=C(NCc1cccnc1)c1ccc(NC(=O)c2ccc([N+](=O)[O-])cc2)cc1 returned Jurkat NFkB inh inactive, 697 NFkB inh inactive, Bfl-1 A1 inh inactive, Mdm2-MdmX inh inactive, Beta apoptosis 104 and NTR1 ag inactive.
For Cc1ccc(C(C)C)c(OCC(O)CN2CCc3ccccc3C2)c1 (stereo not given) the results were Jurkat NFkB inh inactive, 697 NFkB inh inactive, Bfl-1 A1 inh inactive, Mdm2-MdmX inh inactive, Beta apoptosis 98 and NTR1 ag inactive.
`Cc1c(O)ccc2c(CC(=O)N[C@@H](Cc3ccccc3)C(=O)O)cc(=O)oc12` gave Jurkat NFkB inh inactive, 697 NFkB inh inactive, Bfl-1 A1 inh inactive, Mdm2-MdmX inh inactive, Beta apoptosis inactive and NTR1 ag inactive.
Screening Cc1cc(NC(=O)NC(=O)c2ccccc2)no1 returned Jurkat NFkB inh inactive, 697 NFkB inh inactive, Bfl-1 A1 inh inactive, Mdm2-MdmX inh inactive and NTR1 ag inactive.
`O=C(Nc1ccccc1N1CCCCC1)c1ccc(Cl)cc1` gave Jurkat NFkB inh inactive, 697 NFkB inh inactive, Bfl-1 A1 inh 7.3, Mdm2-MdmX inh inactive, Beta apoptosis inactive and NTR1 ag inactive.
CS(=O)(=O)c1ccc(C(=O)OCC(=O)NC23CC4CC(CC(C4)C2)C3)cc1[N+](=O)[O-] was read as Jurkat NFkB inh inactive, 697 NFkB inh inactive, Bfl-1 A1 inh inactive, Mdm2-MdmX inh inactive, Beta apoptosis inactive and NTR1 ag 68.
CCCSc1nsc(NC(=O)C(c2ccccc2)c2ccccc2)n1 was read as Jurkat NFkB inh inactive, 697 NFkB inh inactive, Bfl-1 A1 inh inactive, Mdm2-MdmX inh inactive, Beta apoptosis inactive and NTR1 ag inactive.
Screening Cc1cccnc1CN1CCN(C(=O)c2cc(COc3ccc4ncccc4c3)on2)CC1 returned Jurkat NFkB inh inactive, 697 NFkB inh inactive, Bfl-1 A1 inh inactive, Mdm2-MdmX inh inactive, Beta apoptosis 100 and NTR1 ag inactive.
`Cc1ccc2c(c1)C(=O)C(=O)N2CCCOc1ccccc1C` gave Jurkat NFkB inh inactive, 697 NFkB inh inactive, Bfl-1 A1 inh inactive, Mdm2-MdmX inh inactive, Beta apoptosis inactive and NTR1 ag inactive.
Screening Cc1ccc2oc(=O)c3cc(C(=O)NCCCN4CCCCCC4)sc3c2c1 returned Jurkat NFkB inh inactive, 697 NFkB inh inactive, Bfl-1 A1 inh inactive, Mdm2-MdmX inh inactive, Beta apoptosis inactive and NTR1 ag inactive.
For CCN(CC(=O)Nc1ccc2c(c1)OCCO2)C(=O)CSCC(=O)Nc1ccc(C)cc1 the results were Jurkat NFkB inh inactive, 697 NFkB inh inactive, Bfl-1 A1 inh inactive, Mdm2-MdmX inh inactive, Beta apoptosis inactive and NTR1 ag inactive.
Screening CCN(CC)CCOC(=O)c1ccc(N/C=C(/C#N)c2nc(-c3ccc4c(c3)OCO4)cs2)cc1 returned Jurkat NFkB inh inactive, 697 NFkB inh inactive, Bfl-1 A1 inh inactive, Mdm2-MdmX inh inactive, Beta apoptosis 113 and NTR1 ag inactive.
For CCOc1cc(C2c3c(n[nH]c3C)C(=O)N2c2ccc(Br)cc2)ccc1O (stereo not given) the results were Jurkat NFkB inh inactive, 697 NFkB inh inactive, Bfl-1 A1 inh inactive, Mdm2-MdmX inh inactive, Beta apoptosis inactive and NTR1 ag inactive.
Screening CCOc1ccc(-c2cc(CCCC(=O)Nc3cc(OC)ccc3OC)no2)cc1 returned Jurkat NFkB inh inactive, 697 NFkB inh inactive, Bfl-1 A1 inh inactive, Mdm2-MdmX inh inactive, Beta apoptosis inactive and NTR1 ag inactive.
For CCn1cc(C(=O)O)c(=O)c2cc(F)c(N/N=C/c3ccccc3[N+](=O)[O-])cc21 the results were Jurkat NFkB inh inactive, 697 NFkB inh inactive, Bfl-1 A1 inh inconclusive, Mdm2-MdmX inh inactive, Beta apoptosis 97 and NTR1 ag inactive.
COc1cccc(/C=N/Nc2nc3ccccc3n3cnnc23)c1O was read as Jurkat NFkB inh inactive, 697 NFkB inh inactive, Bfl-1 A1 inh inactive, Mdm2-MdmX inh inactive, Beta apoptosis 119 and NTR1 ag inactive.
`COc1ccc(CNc2ncnc3sccc23)cc1` gave Jurkat NFkB inh inactive, 697 NFkB inh inactive, Bfl-1 A1 inh inactive, Mdm2-MdmX inh inactive, Beta apoptosis 75 and NTR1 ag inactive.
`Cc1[nH]c2ccccc2c1CN1CCN(c2ccccn2)CC1` gave Jurkat NFkB inh inactive, 697 NFkB inh inactive, Bfl-1 A1 inh inactive, Mdm2-MdmX inh inactive, Beta apoptosis 92 and NTR1 ag inactive.
Screening CCCCCCSc1cc(-c2nc3ccc(C)cn3c2NCCCC)ccc1OC returned Jurkat NFkB inh inactive, 697 NFkB inh inactive, Bfl-1 A1 inh inactive, Mdm2-MdmX inh inactive, Beta apoptosis 84 and NTR1 ag inactive.
CC(=O)CC(c1ccccc1)S(=O)(=O)c1ccc([N+](=O)[O-])cc1 (stereo not given) was read as Jurkat NFkB inh inactive, 697 NFkB inh inactive, Bfl-1 A1 inh inactive, Mdm2-MdmX inh inactive, Beta apoptosis inactive and NTR1 ag inactive.
NC(N)=NC(N)=Nc1ccc(SC(F)(F)F)cc1 was read as Jurkat NFkB inh inactive, 697 NFkB inh inactive, Bfl-1 A1 inh inactive, Mdm2-MdmX inh inactive, Beta apoptosis 116 and NTR1 ag inactive.
COc1ccc(C(=O)/C=C/C(=O)N(CC(=O)NC2CCCCC2)Cc2cccs2)c(O)c1 was read as Jurkat NFkB inh inactive, 697 NFkB inh inactive, Bfl-1 A1 inh 26, Mdm2-MdmX inh inactive, Beta apoptosis inactive and NTR1 ag inactive.
For N#CCC(=O)N/N=C/c1cc(-c2ccccc2)n(-c2ccc(Cl)cc2)c1-c1ccccc1 the results were Jurkat NFkB inh inactive, 697 NFkB inh inactive, Bfl-1 A1 inh inactive, Mdm2-MdmX inh inactive, Beta apoptosis 109 and NTR1 ag inactive.

Assay outcomes from PubChem.
